This note sets out measurements from PubChem BioAssay (NCATS).

In assay [1] the target is N-terminal Xaa-Pro-Lys N-methyltransferase 1 (Homo sapiens) (UniProt Q9BV86). The experiment in a line: qHTS Assay for Inhibitors of N-terminal methyltransferase 1 (NTMT1): LOPAC validation of the NTMT1 SAHH-coupled ThioGlo3 Assay (AID 1347143).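 Note: SAH from peptide methylation measured as thiol fluorescence via SAHH coupling and ThioGlo3; nearly all actives have a fitted effect of over 70% in size.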 Note: potency is the fitted concentration of half-maximal effect. To be noted: recombinant NTMT1, SAHH-coupled ThioGlo3 fluorescence; series mostly up to 114 µM. In outline: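 Recombinant human NTMT1 (125nM) was pre-incubated 1 min at room temperature with compounds over a concentration range, then a mix of 100uM SAM, 10uM SAHH and 15uM ThioGlo3 (concentrations in added reagent) was added. ThioGlo3 fluorescence (ex 340/em 450nm) after 30 min was normalized to the initial reading.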
Sequence of N-terminal Xaa-Pro-Lys N-methyltransferase 1 (Homo sapiens) (Q9BV86 whole entry, looked up): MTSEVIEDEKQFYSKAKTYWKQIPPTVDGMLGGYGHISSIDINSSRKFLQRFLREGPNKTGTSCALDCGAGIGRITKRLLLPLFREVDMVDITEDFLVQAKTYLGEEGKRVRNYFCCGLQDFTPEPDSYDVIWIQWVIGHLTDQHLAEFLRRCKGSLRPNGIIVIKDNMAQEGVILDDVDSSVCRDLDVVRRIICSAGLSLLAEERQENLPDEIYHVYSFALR

The test system of assay [2] is Zika virus NS2B-NS3 protease (unlinked). The assay can be described thus: Optimization of GU AMC qHTS for Zika virus inhibitors: Unlinked NS2B-NS3 protease assay (AID 1347151). Note: nearly all actives have a fitted effect of over 80% in size. Note: potency is the fitted concentration of half-maximal effect. To be noted: recombinant ZIKV NS2B-NS3 protease, fluorogenic AMC substrate; series mostly up to 52.5 µM. The method in brief: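 Fluorescence read-out (340 nm ex / 450 nm em) of AMC peptide cleavage, taken immediately and after 15 min at room temperature (~20% conversion). Enzyme was the unlinked NS2B–NS3 complex at 25 nM in Tris pH 8.0 buffer.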
In general terms: Quantitative high-throughput screening tests each substance at several concentrations.

Assay [3] has as its system Zika virus NS2B-NS3 protease. The experiment in a line: Primary screen GU AMC qHTS for Zika virus inhibitors (AID 1347154). Note: nearly all actives have a fitted effect of over 70% in size. To be noted: Zika NS2B-NS3 unlinked protease, AMC fluorogenic substrate; series mostly up to 54.1 µM. The method in brief: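 Unlinked Zika NS2B hydrophilic domain–NS3 protease complex at 25 nM in 10 mM Tris-HCl pH 8.0, 0.01% Tween 20, with an AMC peptide substrate. Fluorescence change (340/450 nm) over 15 min at room temperature, normalized to controls, fitted to 4-parameter Hill.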

Assay [4] deals with Furin (Homo sapiens) (UniProt P09958). The experiment in a line: Furin counterscreen qHTS for Zika virus inhibitors (AID 1347149). Note: nearly all actives have a fitted effect of over 70% in size. Note: potency is the fitted concentration of half-maximal effect. To be noted: furin enzymatic counterscreen, fluorogenic substrate; series mostly up to 57.5 µM. The method in brief: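 Fluorogenic cleavage of BOC-RVRR-AMC (2 microM final, Km ~15 µM) was monitored (ex 340, em 450 nm) at 37C after 15 min RT preincubation of 5 nM furin with compounds in HEPES pH 7.0 buffer with CaCl2 and Triton X-100. Percent inhibition was fitted to a 4-parameter Hill curve.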
Sequence of Furin (Homo sapiens) (P09958 whole entry, looked up): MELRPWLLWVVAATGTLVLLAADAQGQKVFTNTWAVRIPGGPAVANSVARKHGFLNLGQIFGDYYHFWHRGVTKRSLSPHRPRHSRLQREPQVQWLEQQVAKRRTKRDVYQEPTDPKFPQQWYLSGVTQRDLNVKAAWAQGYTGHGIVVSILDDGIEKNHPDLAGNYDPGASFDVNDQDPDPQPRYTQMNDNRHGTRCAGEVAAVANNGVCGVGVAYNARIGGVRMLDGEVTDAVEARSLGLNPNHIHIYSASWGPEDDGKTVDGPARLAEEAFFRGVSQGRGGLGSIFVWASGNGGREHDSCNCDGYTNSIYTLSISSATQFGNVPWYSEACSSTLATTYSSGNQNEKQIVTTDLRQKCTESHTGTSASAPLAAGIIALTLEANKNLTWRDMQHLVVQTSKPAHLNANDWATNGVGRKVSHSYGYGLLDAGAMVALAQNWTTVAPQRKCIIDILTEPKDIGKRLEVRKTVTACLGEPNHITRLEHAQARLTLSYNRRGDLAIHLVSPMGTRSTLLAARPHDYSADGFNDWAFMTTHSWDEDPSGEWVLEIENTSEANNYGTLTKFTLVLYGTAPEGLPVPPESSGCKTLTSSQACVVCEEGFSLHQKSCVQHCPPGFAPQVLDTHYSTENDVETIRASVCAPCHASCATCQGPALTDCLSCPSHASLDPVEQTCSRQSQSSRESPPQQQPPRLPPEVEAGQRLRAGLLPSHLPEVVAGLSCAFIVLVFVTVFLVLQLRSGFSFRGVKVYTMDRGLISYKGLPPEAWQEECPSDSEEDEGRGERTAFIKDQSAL
For orientation: A counterscreen serves to expose hits that act by an unwanted route or on another target.

For assay [5], the system named is Zika virus NS2B-NS3 protease (linked construct). The assay can be described thus: Confirmatory screen NINDS AMC qHTS for Zika virus inhibitors (AID 1347152).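 Note: AMC fluorescence gain from cleaved Bz-Nle-KRR-AMC substrate over 15 min; top concentration of the series differs between compounds; nearly all actives have a fitted effect of over 70% in size.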 To be noted: Purified linked NS2B-NS3, AMC substrate fluorescence; series mostly up to 56.6 µM. The method in brief:
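Linked NS2B-NS3 1 nM, Tris pH 8.0/0.01% Tween 20; cpd 15 min RT dark; + Nle-KRR-AMC 10 µM (Km 18.3 µM); read 0 and 15 min, 340/450 nm; %inh vs controls, 4-param Hill.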

The subject of assay [6] is Zika virus NS2B-NS3 protease (unlinked complex). The experiment in a line: Confirmatory screen GU AMC qHTS for Zika virus inhibitors (AID 1347153). Note: nearly all actives have a fitted effect of over 70% in size. To be noted: Recombinant NS2B-NS3 protease, AMC substrate fluorescence; series mostly up to 57.1 µM. The method in brief:
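Compounds were preincubated 15 min at room temperature with 25 nM noncovalent NS2B-NS3 protease at pH 8.0; AMC substrate added at 10 microM and 15-min fluorescence gain (340/450 nm) converted to percent inhibition, fitted 4-parameter.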

Assay [7] in a line: Confirmatory screen NINDS Rhodamine qHTS for Zika virus inhibitors (AID 1347161). Note: nearly all actives have a fitted effect of over 60% in size. Note: potency is the fitted concentration of half-maximal effect. To be noted: purified enzyme assay, Rhodamine110 substrate fluorescence, 15 min; series mostly up to 114 µM. The method in brief: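 Aprotinin served as in-plate control. Conditions: 25 nM linked NS2B-NS3, pH 8.0 Tris buffer, titrated compounds, 15 min preincubation and 15 min reaction with 1.5 microM Rhod110 substrate at room temperature.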

In assay [8] the test system is Zika virus NS2B-NS3 protease (linked). The assay can be described thus: 384 well plate NINDS AMC confirmatory qHTS for Zika virus inhibitors (AID 1347163).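 Note: linked protease at 5 30 or 60 nM final depending on run; fluorescence of AMC released from Ac-VKTGKR-AMC peptide cleaved by the protease; top concentration of the series differs between compounds; nearly all actives have a fitted effect of over 50% in size.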 To be noted: Recombinant NS2B-NS3 protease, Ac-VKTGKR-AMC fluorescence; series mostly up to 1 mM. In outline: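 Linked protease 5/30/60 nM final; cpds up to 1 mM final, ~15 min preinc. Substrate Ac-VKTGKR-AMC 30 microM final. RT, dark, 25 min; FI ex 355/em 460; normalized to no-enzyme/no-inhibitor ctrls.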

Assay [9] is described as follows: ZIKV-mCherry secondary qHTS for Zika virus inhibitors (AID 1347158). Note: top concentration of the series differs between compounds. To be noted: Vero cells, ZIKV-mCherry infection imaging, 48-72 h; series mostly up to 32.6 µM. In outline:
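After overnight seeding at 37 °C, Vero cells receive compound and then ZIKV-mCherry (MOI 1). Following 48-72 h infection, cells are fixed, counterstained with Hoechst, and imaged; percent infected cells is derived from an mCherry intensity cut-off of 450 RFU.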

The nature of assay [10]: Confirmatory screen GU Rhodamine qHTS for Zika virus inhibitors qHTS (AID 1347157). To be noted: purified enzyme assay, Rhodamine110 substrate fluorescence, 15 min. The method in brief:
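Buffer 10 mM Tris-HCl pH 8.0, 0.01% Tween 20. Unlinked protease 25 nM; compound preincubation 15 min, RT, protected from light. Substrate Rhod110, 1.5 microM; ~15% conversion in 15 min.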

Results filed as inconclusive are left out. The source made the active and inactive calls. Calls come from the whole dose curve; as a rule, active = well fitted curve in the direction sought with a large enough effect; inconclusive = small, poorly fitted or top-dose-only effect, or another doubt; inactive = no such curve, though single readings can be large; an effect the other way counts as inactive or inconclusive. Numbered stars: 1 amine (or outer) side, 2 acyl side, 3 side chain; on linkers, the order of the positions; unused ones are H or OH. Bridge positions count the residues as written; N and C are the ends. Square brackets hold non-standard residues; d marks the D form. Peptide text beside a SMILES is read from it. I, II: the chains in the order shown. Actinocin(9to1) = Cc1c2oc3c(C)ccc(C(=O)[*:1])c3nc-2c(C(=O)[*:2])c(N)c1=O; NMeV = CN[C@H](C(=O)O)C(C)C; Sar = CNCC(=O)O

For the molecule `CNCCC(Oc1ccccc1C)c1ccccc1` (stereo unspecified), the Potency entry in assay [1] and in assay [2] was “inactive” each time.

Consider `C[C@]12CC[C@@H]3c4ccc(O)cc4CC[C@H]3[C@@H]1CC[C@@H]2O`, for which the Potency entry in assay [2] and in assay [3] was “inactive” throughout.

Turning to `CC(C)(C)CC(C)(C)c1ccc(OCCOCC[N+](C)(C)Cc2ccccc2)cc1`, the Potency entry in assay [4], in assay [2] and in assay [3] was “inactive” throughout.

For the molecule `N[C@@H](Cc1cnc[nH]1)C(=O)O`, the Potency result in assay [1] and in assay [2] was “inactive” throughout.

Turning to `C/C=C/c1ccc(OC)cc1`, the Potency entry in assay [3] was “inactive”.

As for `CC(CCc1ccccc1)NCC(O)c1ccc(O)c(C(N)=O)c1` (stereo unspecified), the Potency in assay [1] was 56.2 µM (active); in assay [2] it was 26.7 µM (active).

Turning to `CC(C)C[C@H]1C(=O)N2CCC[C@H]2[C@]2(O)O[C@](NC(=O)[C@@H]3C=C4c5cccc6[nH]c(Br)c(c56)C[C@H]4N(C)C3)(C(C)C)C(=O)N12`, the figures for the Potency in assay [1] and in assay [2] were 56.2 µM (active) and 11.9 µM (active), respectively. The Potency entry in assay [5], in assay [6] and in assay [7] was “inactive” in each case.

With `CC1(C)CCC(NC(=O)[C@@H](N)CCC(=O)O)CC1`, the Potency result in assay [1] and in assay [2] was “inactive” throughout.

As to `COc1cc(NS(C)(=O)=O)ccc1Nc1c2ccccc2nc2ccccc12`, the Potency in [1] was 50.1 µM (active); in assay [2], 29.9 µM (active).

For `Nc1ccn([C@@H]2O[C@H](CO)[C@@H](O)C2(F)F)c(=O)n1`, the Potency result in [4], in assay [2] and in assay [3] was “inactive” each time.

With `CC(=O)O[C@H]1C[C@@H]2CC[C@@H]3[C@H](CC[C@@]4(C)[C@H]3C[C@H]([N+]3(C)CCCCC3)[C@@H]4OC(C)=O)[C@@]2(C)C[C@@H]1[N+]1(C)CCCCC1`, the Potency entry in assay [1] and in [2] was “inactive” throughout.

Regarding `COc1c(C)c2c(c(O)c1C/C=C(\C)CCC(=O)O)C(=O)OC2`, the Potency result in assay [4] and in assay [3] was “inactive” throughout. Further, the Potency in [2] is 24.1 µM (active). Besides, the result in assay [8] was inactive.

Take `CCCC1O[C@@H]2C[C@H]3[C@@H]4CCC5=CC(=O)C=C[C@]5(C)[C@H]4[C@@H](O)C[C@]3(C)[C@]2(C(=O)CO)O1` (stereo partly specified): the Potency entry in assay [1] and in assay [2] was “inactive” in each case.

Take `CC(=O)CC(c1ccc([N+](=O)[O-])cc1)c1c(O)c2ccccc2oc1=O` (stereo unspecified): the Potency result in assay [3] is “inactive”.

As for `CCCCC(CC)CN=C(N)NC(N)=NCCCCCCN=C(N)NC(N)=NCC(CC)CCCC` (stereo unspecified), the Potency in assay [4] was 21.5 µM (active). Further, the Potency entry in [9] was “inactive”.

As to `N[C@H](CO)C(=O)O`, the Potency result in [1], in assay [2] and in assay [3] was “inactive” each time.

As for `Oc1c(Cl)cc(Cl)cc1Sc1cc(Cl)cc(Cl)c1O`, in assay [4], the Potency entry is “inactive”. Besides, the Potency is 22.4 µM (active) in assay [10] and 7.08 µM (active) in assay [7]. In assay [8], the outcome was inactive.

`CNCCC=C1c2ccccc2CCc2ccccc21`: the Potency result in [1] and in assay [2] was “inactive” throughout.

`Cc1c2oc3c(C)ccc(C(=O)N[C@@H]4C(=O)N[C@H](C(C)C)C(=O)N5CCC[C@H]5C(=O)N(C)CC(=O)N(C)[C@@H](C(C)C)C(=O)O[C@@H]4C)c3nc-2c(C(=O)N[C@@H]2C(=O)N[C@H](C(C)C)C(=O)N3CCC[C@H]3C(=O)N(C)CC(=O)N(C)[C@@H](C(C)C)C(=O)O[C@@H]2C)c(N)c1=O` (I: T[dV]P[Sar][NMeV] / II: T[dV]P[Sar][NMeV]; ester I:1-I:C, II:1-II:C; linker I:N-II:N via Actinocin(9to1)): in assay [2], the Potency was 27.1 µM (active). For the same molecule, the Potency entry in assay [5], in assay [6], in [3] and in [7] was “inactive” each time.

Turning to `CC(C)COC(=O)OCN1C(=O)CN(CCN2CC(=O)N(COC(=O)OCC(C)C)C(=O)C2)CC1=O`, the Potency entry in assay [1] and in assay [2] was “inactive” in each case.

As for `O=C1CCC(c2ccc(-n3ccnc3)cc2)=NN1`, the Potency result in assay [1] and in assay [2] was “inactive” in each case.

With `COC(=O)[C@H]1[C@H]2C[C@H]3c4[nH]c5ccccc5c4CCN3C[C@H]2CC[C@@H]1O`, the Potency result in assay [2] was “inactive”.

In the case of `C#C[C@]1(OC(C)=O)CC[C@H]2[C@@H]3CCC4=C[C@@H](OC(C)=O)CC[C@@H]4[C@H]3CC[C@@]21C`, the Potency result in assay [3] was “inactive”.

For `COc1cc2c(cc1O)CC[C@@H]1[C@@H]2CC[C@]2(C)[C@@H](O)CC[C@@H]12`, the Potency entry in assay [2] was “inactive”.
